# Experimental data from PubChem BioAssay AID588474 (The Scripps Research Institute Molecular Screening Center, 2011).
# A number with no mark means an inactive call. Active and inactive are the calls of the source.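 Rule for the calls: active = inhibition of at least 75% in the gel-based probe competition assay; inactive = inhibition below 75%.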
# Molecular target: Platelet-activating factor acetylhydrolase (Mus musculus) (UniProt Q60963)
# Assay: recombinant plasma PAF acetylhydrolase inhibition – biochemical, gel-based competitive ABPP, fluorescence, orthogonal assay, late-stage follow-up (AID 588474)
# Settings: recombinant mouse pPAFAH, FP-Rh fluorescence, at 5 µM, stronger effect = higher value
# Platelet-activating factor acetylhydrolase (Mus musculus), sequence (Q60963 whole entry, looked up): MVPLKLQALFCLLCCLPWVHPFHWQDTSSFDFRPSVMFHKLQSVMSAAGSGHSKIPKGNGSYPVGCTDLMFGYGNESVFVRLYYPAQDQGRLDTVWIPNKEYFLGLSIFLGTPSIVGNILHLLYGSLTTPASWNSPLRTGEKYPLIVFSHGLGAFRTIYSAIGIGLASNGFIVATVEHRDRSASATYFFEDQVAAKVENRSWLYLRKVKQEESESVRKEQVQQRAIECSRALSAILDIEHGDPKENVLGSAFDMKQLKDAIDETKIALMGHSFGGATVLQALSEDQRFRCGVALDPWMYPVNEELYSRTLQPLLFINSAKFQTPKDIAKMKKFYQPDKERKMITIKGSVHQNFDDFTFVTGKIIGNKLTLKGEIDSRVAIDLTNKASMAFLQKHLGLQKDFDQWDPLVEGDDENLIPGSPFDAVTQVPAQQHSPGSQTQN
row,SMILES,inhibition
1,Cc1ccc(-n2c(C)cc(/C=C(\C#N)C(=O)NCC3CCCO3)c2C)cc1 (stereo unspecified),23%
2,CCCNC(=O)c1ccc(N2CC3CC(C2)c2cccc(=O)n2C3)c(NC(=O)Nc2ccc(CC)cc2)c1 (stereo unspecified),18%
3,O=C(Oc1ccc(-c2ccccc2)cc1)N1CCOCC1,98% (active)
4,O=C(CCCSc1ccc(Cl)cc1)Nc1cc(S(=O)(=O)N2CCOCC2)ccc1O,75% (active)
5,Cc1cc(/C=C(\C#N)C(=O)NCC2CCCO2)c(C)n1-c1ccc(Cl)cc1 (stereo unspecified),9%
6,CCOC(=O)N1CCC(NC(=O)CC2C(=O)NCCN2Cc2ccccc2F)CC1 (stereo unspecified),10%
7,CCOCCCNC(=O)c1ccc(N2CC3CC(C2)c2cccc(=O)n2C3)c(NC(=O)Nc2cccc(OC)c2)c1 (stereo unspecified),21%
8,Cc1ccc(NS(=O)(=O)c2ccc3c(c2)oc(=O)n3C)cc1F,53%
9,Cc1cccc(NS(=O)(=O)c2ccc3[nH]c(=O)oc3c2)c1C,17%
10,O=C(Oc1cccc(Oc2ccccc2)c1)N1CCOCC1,18%
11,O=C(Oc1nsnc1N1CCOCC1)N1CCCCC1,65%
12,COc1cc(OC)c(NC(=O)CCNS(=O)(=O)c2ccc3c(c2)oc(=O)n3C)cc1Cl,6%
13,O=C(/C=C/c1cccs1)c1cc(Br)ccc1OC(=O)N1CCOCC1,91% (active)
14,O=C(Oc1nsnc1N1CCCCC1)N1CCOCC1,55%
15,O=C(c1ccccc1)c1ccc(OC(=O)N2CCOCC2)cc1,55%
16,CCc1ccc(NC(=O)Nc2cc(C(=O)NCC3CCCO3)ccc2N2CC3CC(C2)c2cccc(=O)n2C3)cc1 (stereo unspecified),8%
17,CCn1c(NC(=O)c2cccc(Cn3cc(Cl)cn3)c2)nc2ccccc21,0%
18,CC(=O)Nc1ccc(NC(=O)CCn2c(=O)oc3ccccc32)cc1,30%

row,SMILES,inhibition
1,CCOC(=O)NC(=O)CSc1nc(-c2ccc(C)c(C)c2)cn1-c1ccccc1,56%
2,CCCCOC(=O)c1ccc(OC(=O)N2CCOCC2)cc1,93% (active)
3,Cc1ccc(NS(=O)(=O)c2ccc3[nH]c(=O)oc3c2)c(C)c1,18%
4,Cc1cc(C(=O)CSc2nc(N)cc(=O)[nH]2)c(C)n1CCc1ccc(Cl)cc1,6%
5,O=C(N/C=C/c1ccco1)OCc1ccccc1,-3%
6,Cn1c(=O)oc2cc(S(=O)(=O)Nc3ccc(F)cc3)ccc21,24%
7,COc1cccc(NC(=O)Nc2cc(C(=O)NCC3CCCO3)ccc2N2CC3CC(C2)c2cccc(=O)n2C3)c1 (stereo unspecified),18%
8,O=C(Oc1nsnc1N1CCOCC1)N1CCOCC1,84% (active)
9,CCOC(=O)N1CCN(C(=O)c2ccc3c(=O)n4c(nc3c2)CCCCC4)CC1,8%
10,O=C(Oc1ccc(Oc2ccccc2)cc1)N1CCC(O)CC1,82% (active)
11,CCCCOC(=O)Nc1nnc(CCc2ccccc2)s1,22%
12,O=C(Oc1ccnc2cc(Cl)ccc12)N1CCOCC1,22%
13,CCOC(=O)N1CCN(C(=O)CCN2C(=O)COc3ccc(C)cc32)CC1,22%
14,Cc1cccc(C2=NN(c3ccc(Br)cc3)[C@@H](C(=O)N3CCOC3=O)[C@@H]2c2ccccc2)c1,18%
15,COc1cccc(CNC(=O)CCC2CCCN(Cc3cc(Cl)ccc3O)C2)c1 (stereo unspecified),24%
16,O=C(Oc1ccc(-c2ccccc2)cc1)N1CCCCC1,79% (active)
17,CCOC(=O)N1CCN(C(=O)c2cccc(S(=O)(=O)Nc3ccc(Br)cc3)c2)CC1,7%
18,COc1cccc(NC(=O)Nc2cc(C(=O)NC(C)C)ccc2N2CC3CC(C2)c2cccc(=O)n2C3)c1 (stereo unspecified),41%
